Out of some 420,000 compounds screened, about 50,000 (12%) were called active. Not shown: some 26% with an inconclusive outcome. What follows is part of a selection rich in actives, with near analogues and random picks from the rest. Entries that show only a call come without a potency. Unmarked numbers belong to inactive results. Calls follow the shape of the dose curve; as a rule, active = well fitted inhibition curve with a large enough effect; inconclusive = small, poorly fitted or top-dose-only effect; inactive = flat fitted curve, though single readings scatter.
Potency is read from the fitted curve at half-maximal effect.

The nature of this assay: qHTS for Inhibitors of human tyrosyl-DNA phosphodiesterase 1 (TDP1): qHTS in cells in presence of CPT. Also: nearly all actives have a fitted effect of over 55% in size. The following applies: chicken DT40 Tdp1-/-;hTDP1 cells + 20 nM CPT, ATP luminescence, 48 h; series mostly up to 46.2 µM. The essentials:
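Chicken DT40 Tdp1-/- cells stably complemented with human TDP1 were seeded at 400 cells/well in medium containing 20 nM camptothecin, exposed to pin-transferred compounds, and grown at 37 °C for at least 48 hr. Viability was read as ATP luminescence.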
(qHTS replaces the single test concentration by a dilution series.)
Turning to `O=S(=O)(c1cccc(-c2cn3ccccc3n2)c1)N1CCCC1`, the Potency entry is “inactive”.

For `OC[C@@H]1CN(Cc2ccc(Cl)cc2)C[C@H](n2cnc3c(NCc4ccncc4)ncnc32)O1`, the Potency result was “inactive”.

On to `COc1cccc(NC(=S)NC(=O)c2c(Cl)c(C)nn2C)c1`, for which the Potency result is “inactive”.

With `CCOC(=O)c1cnc2c(C)cc(C)cc2c1Nc1ccc(N2CCOCC2)cc1`, the Potency was 25.9 µM (active).

On to `CCCc1[nH]nc2c1C(c1c(C)nn(-c3ccccc3)c1Cl)C(C#N)=C(N)O2` (stereo unspecified), for which the Potency was 11.2 µM (active).

For `O=C(Nc1nc(-c2ccc(-c3ccccc3)cc2)cs1)c1cnccn1`, the Potency result was “inactive”.

On to `C/C(=N\NS(=O)(=O)c1cccc([N+](=O)[O-])c1)c1cc2ccccc2o1`, for which the Potency entry was “inactive”.

As for `O=C(C1COc2ccccc2O1)N(Cc1cccnc1)c1nc2c(F)cc(F)cc2s1` (stereo unspecified), the Potency result was “inactive”.

With `CCOCCCNC(=O)C1(O)c2cc(Br)ccc2NC(=O)N1c1ccc(C)c(C)c1` (stereo unspecified), the Potency entry is “inactive”.

For `CNC[C@@H]1Oc2c(NS(C)(=O)=O)cccc2C(=O)N([C@@H](C)CO)C[C@H]1C`, the Potency entry is “inactive”.

Regarding `CC(Oc1ccccc1)C(=O)Nc1c2c(nn1-c1ccccc1)CS(=O)C2` (stereo unspecified), the Potency result is “inactive”.

On to `COC(=O)c1cccc(C(=O)N2CCCC(Nc3ccc4c(c3)OCCO4)C2)c1` (stereo unspecified), for which the Potency result was “inactive”.

As for `CCOC(=O)C(C)n1cnc2c(nnn2-c2ccc(F)cc2)c1=O` (stereo unspecified), the Potency entry was “inactive”.

On to `CCC(C)c1ccc(NC(=O)COC(=O)C2CCCC2)cc1` (stereo unspecified), for which the Potency entry is “inactive”.

Turning to `COc1ccc(CN(C)C(=O)Cc2ccsc2)c(OC)c1OC`, the Potency result is “inactive”.

For `CCOc1ccccc1NC(=O)C1CCCN(S(=O)(=O)c2cn(C)cn2)C1` (stereo unspecified), the Potency result is “inactive”.

For `CCc1ccc(C(=O)OCC(=O)Nc2cccc(S(=O)(=O)NC3=NCCCCC3)c2)cc1`, the Potency result was “inactive”.

As to `CCCC(C)NC(=O)C1CCN(C(=O)C2CC(=O)N(c3ccc(C)cc3)C2)CC1` (stereo unspecified), the Potency entry was “inactive”.

Consider `CCN(CC)c1ccc(NC(=O)CN2CCN(c3ccccn3)CC2)cc1`, for which the Potency result is “inactive”.

Regarding `CC(=O)N(C)c1ccc(NC(=O)Nc2cccc3ccccc23)cc1`, the Potency entry was “inactive”.

As for `Cc1ccc(CSCCNC(=O)CN(c2ccc(F)cc2)S(C)(=O)=O)cc1`, the Potency result is “inactive”.

As to `CCOC(=O)CC1C(=O)NCCN1C(=O)COc1ccc(Br)cc1C` (stereo unspecified), the Potency entry was “inactive”.

As for `CCC1CCC/C1=N\NC(=O)c1ccc(Cl)cc1` (stereo unspecified), the Potency entry was “inactive”.

Regarding `S=C(Nc1cccc(Cl)c1)Nc1ccc2c(c1)OCCO2`, the Potency entry was “inactive”.

As for `COc1cccc(S(=O)(=O)NCc2ccc(C(=O)NCc3ccccn3)cc2)c1`, the Potency is 0.92 µM (active).

Consider `CC1=CC=CC2=N/C(=N\S(=O)(=O)c3ccc(F)cc3F)c3ccccc3CN12`, for which the Potency result was “inactive”.

Turning to `CCC(=O)N1CCc2cc(Br)cc(S(=O)(=O)CCC(=O)N3CCN(c4ccc(F)cc4)CC3)c21`, the Potency was 20.6 µM (active).

On to `CCOc1ccccc1C(=O)Nc1ccc(S(=O)(=O)N2CCCCC2c2cccnc2)cc1` (stereo unspecified), for which the Potency was 18.4 µM (active).

Consider `O=c1[nH]c(CCl)nc2cc(-c3ccc(Cl)cc3)sc12`, for which the Potency was 5.17 µM (active).

As to `CC(NC(=O)CNC(=O)Cc1cccc2ccccc12)c1ccc(S(N)(=O)=O)cc1` (stereo unspecified), the Potency result was “inactive”.

`N#C/C(=C\c1ccc(O)c(O)c1)C(=O)NCc1ccccc1`: the Potency was 29.9 µM (active).

Turning to `COc1ccc(CN2C3CCCC2CC(NC(=O)c2cccc(F)c2)C3)cc1` (stereo unspecified), the Potency entry was “inactive”.

With `CN(Cc1c(F)cccc1Cl)C(=O)CNC(=O)c1ccc2c(c1)OCO2`, the Potency entry is “inactive”.

On to `Cc1oc(-c2ccccc2F)nc1CN1CCC(C(=O)NCCc2ccc(Cl)cc2)CC1`, for which the Potency is 13 µM (active).

On to `Cc1ccccc1S(=O)(=O)N1[C@@H](c2cccc(Cl)c2)C(C(=O)OC(C)(C)C)=CC[C@H]1c1ccc(Cl)cc1`, for which the Potency is 20.6 µM (active).

Consider `C/C(N)=C(/C#N)C(=O)COC(=O)C1CCN(C(=O)c2ccc(Cl)cc2)CC1`, for which the Potency entry is “inactive”.

For `CCS(=O)(=O)N1Cc2ccccc2CC1C(=O)Nc1nc2ccc(F)cc2s1` (stereo unspecified), the Potency result was “inactive”.

As to `CCn1c(COc2ccccc2)nnc1SCC(=O)NCc1ccco1`, the Potency result is “inactive”.

As to `CCCCSc1ncnc2c1sc1nc(N3CCOCC3)c3c(c12)CCCC3`, the Potency result was “inactive”.

Take `CCOC(=O)c1ccc(NC(=O)c2c(NCc3cccc(OC)c3)sc3c2CCC3)cc1`: the Potency was 10.3 µM (active).

As for `CCCCC(NS(=O)(=O)c1ccc(C)cc1)C(=O)Oc1ccc2c3c(c(=O)oc2c1)CCC3` (stereo unspecified), the Potency entry is “inactive”.

Take `CCOC(=O)c1c(NC(=O)c2cc(-c3ccc(Cl)cc3)on2)sc2c1CCCC2`: the Potency entry is “inactive”.

For the molecule `CC1CCCN(S(=O)(=O)c2ccc(-c3ccc(=O)[nH]n3)o2)C1` (stereo unspecified), the Potency result was “inactive”.

For the molecule `O=C1CN(C(=O)c2ccccc2F)C(c2ccc(F)cc2)c2cc(F)ccc2N1` (stereo unspecified), the Potency result is “inactive”.

For the molecule `O=C(O)c1cc(S(=O)(=O)N(Cc2ccccc2)c2cccc(C(F)(F)F)c2)ccc1Cl`, the Potency result is “inactive”.

As to `CNC(=O)CN1C(=O)NC(c2ccccc2)(c2ccccc2)C1=O`, the Potency result was “inactive”.

On to `CC1CCCCN1C(=O)Cn1c(=O)oc2cc(S(=O)(=O)N3CCCCC3)ccc21` (stereo unspecified), for which the Potency entry was “inactive”.

In the case of `Nc1ccc2[nH]c(=S)sc2c1`, the Potency result is “inactive”.

For `CC(C)(C)c1nnc(NC(=O)C2c3ccccc3Oc3ccccc32)s1`, the Potency is 23.1 µM (active).

On to `O=C(CCN1Cc2ccccc2OC(c2ccccc2)C1)N[C@@H]1CS(=O)(=O)C[C@H]1O` (stereo partly specified), for which the activity change, negative = growth inhibition is 2.04% [at 9.04 µM].

Take `CCC(C)Sc1nc2c(cnn2-c2ccc(F)cc2)c(=O)[nH]1` (stereo unspecified): the Potency entry is “inactive”.

Take `C[C@H]1CN([C@@H](C)CO)C(=O)Cc2cc(NS(C)(=O)=O)ccc2O[C@@H]1CN(C)CC1CC1`: the Potency result is “inactive”.

Consider `C/C(=N\NC(=O)OC(C)(C)C)c1ccc[nH]1`, for which the Potency entry is “inactive”.

With `CCN(CC(=O)Nc1ccc(NC(C)=O)cc1)C(=O)C1CC(=O)N(c2ccc3c(c2)OCCO3)C1` (stereo unspecified), the Potency entry was “inactive”.

With `S=C(Nc1cccc(Cl)c1)Nc1ccc2cn[nH]c2c1`, the Potency result is “inactive”.

Regarding `COc1ccc(C(=O)NN(C)c2nc(-c3ccccc3)cc(C)c2S(C)(=O)=O)cc1`, the Potency is 16.4 µM (active).

Turning to `O=C(O)CSCC(=O)Nc1cccc(C(F)(F)F)c1`, the Potency result was “inactive”.

Regarding `CN1C(=O)[C@H]2[C@@H](/C=C/c3ccccc3)N3C(=O)CN(Cc4ccc(-c5ccccc5)cc4)C(=O)[C@@]3(C)[C@H]2C1=O`, the Potency was 25.9 µM (active).

Turning to `COC(=O)Cc1csc(Nc2c(C)n(C)n(-c3ccccc3)c2=O)n1`, the Potency entry is “inactive”.

With `CCN(CC)C(=O)c1nc[nH]c1C(=O)N(C)Cc1ccccc1`, the Potency entry is “inactive”.

For the molecule `CCN(CC)c1ccc(/C=N/Nc2nc(C)cc(C)n2)c(O)c1`, the Potency was 4.11 µM (active).

With `COc1ccc(CCNC(=O)c2c3c(nc4ccccc24)C(=O)N(C2CCCCC2)C3)cc1OC`, the Potency was 20.6 µM (active).

As to `CCc1ccccc1NC1c2ccccc2C(=O)N1c1cccnc1` (stereo unspecified), the Potency result was “inactive”.

As for `COC(=O)c1ccc(CSc2nc3cc(Cl)ccc3o2)cc1`, the Potency entry is “inactive”.

Regarding `CC1CN(C2CCCCC2)c2nc3c(c(=O)n(C)c(=O)n3C)n2C1` (stereo unspecified), the Potency result was “inactive”.

With `Cc1ccc2cc(C)c(N3CCN(c4ccc(F)cc4)CC3)nc2c1`, the Potency result is “inactive”.

As to `O=C(NCCO)c1cccc(-c2cccc3nccn23)c1`, the Potency result was “inactive”.

Consider `COc1ccccc1N1CCN(CC(=O)NC(=O)NCc2ccco2)CC1`, for which the Potency result was “inactive”.

For `CCOC(=O)c1ccc(CS(=O)c2ccc(Cl)cc2)o1` (stereo unspecified), the Potency entry was “inactive”.

In the case of `COc1ccc(CNC(=O)c2cc(=O)c3c(C)cc(C)cc3o2)cc1`, the Potency entry is “inactive”.

Regarding `O=C(Nc1ccccc1)c1nnsc1S(=O)(=O)c1ccc(Cl)cc1`, the Potency was 4.61 µM (active).

Consider `COc1ccccc1CNC(=O)COC(=O)c1cccs1`, for which the Potency result was “inactive”.

For `O=C(NCc1cccc(CNC(=O)Nc2cccc(O)c2)c1)Nc1cccc(O)c1`, the Potency result is “inactive”.

On to `CCOC(=O)c1c(C)[nH]c(C(=O)OCC(=O)N2CCCC2=O)c1C`, for which the Potency entry was “inactive”.

Regarding `COc1ccc(Cl)cc1NC(=O)NCC1CCN(Cc2ccccc2F)CC1`, the Potency entry is “inactive”.

In the case of `COc1ccc(C(=O)OCC(=O)Nc2cccc(C(C)=O)c2)cc1OC`, the Potency result is “inactive”.

As for `Cc1cccc(C)c1NC(=O)CCS(=O)(=O)c1cccc2nsnc12`, the Potency result was “inactive”.

`CN1CCN(CC(=O)Nc2cccc([N+](=O)[O-])c2)CC1`: the Potency entry was “inactive”.

Turning to `CC(NC(=O)Cn1cc(C(F)(F)F)cc(Cl)c1=O)c1ccccc1` (stereo unspecified), the Potency result is “inactive”.

As for `O=C(O)CCCCCCCCc1cn(CN2C(=O)c3ccccc3C2=O)nn1`, the Potency result is “inactive”.

Regarding `COc1ccccc1NC(=S)NC(=O)C(C)C`, the Potency result is “inactive”.

Turning to `CC(C)(C)c1ccc(NC(=O)COC(=O)CCc2nc3ccccc3c(=O)[nH]2)cc1`, the Potency result is “inactive”.

As to `Cc1ccc(N(C(=O)Cc2cccs2)C(C(=O)NCC2CCCO2)c2ccncc2)cc1` (stereo unspecified), the Potency result was “inactive”.

Take `O=C1C=C(c2ccnc3cc(Cl)ccc23)C[C@@H](c2ccc3c(c2)OCO3)C1`: the Potency was 5.8 µM (active).

`CCOc1ccc(CNC(=O)c2cc(=O)[nH]c3ccc(S(=O)(=O)N4CCCCC4)cc23)cc1`: the Potency entry was “inactive”.

For the molecule `COC(=O)c1c(NC(=O)c2ccc(Cl)c(Cl)c2)sc2c1CCCC2`, the Potency entry is “inactive”.

Regarding `COc1ccc(S(=O)(=O)Nc2cc(C)on2)cc1NC(C)=O`, the Potency result is “inactive”.

As to `CN(C)C(=O)c1ccc2c(c1)C1C3CCC(C3)C1C(c1ccccc1)N2` (stereo unspecified), the Potency is 16.4 µM (active).

As for `CCC/C=C(\CCC)C(NC(=O)Cc1ccccc1)c1ccc(C(=O)OC)cc1` (stereo unspecified), the Potency was 18.4 µM (active).

In the case of `CCCCN(C(=O)c1ccc2ccccc2c1)c1c(N)n(CCCC)c(=O)[nH]c1=O`, the Potency result is “inactive”.

`CC(=O)Nc1ccc(S(=O)(=O)NCC2CCC(C(=O)NCCc3ccccc3)CC2)cc1` (stereo unspecified): the Potency entry was “inactive”.

In the case of `CC(=O)c1cc(C#N)c(N2CC(C)OC(C)C2)nc1C` (stereo unspecified), the Potency entry was “inactive”.

As for `Cc1ccc(C)c(NC(=O)c2ccc3nccnc3c2)c1`, the Potency entry is “inactive”.

On to `O=C(NCc1ccccc1)C(c1cccnc1)N(C(=O)c1csnn1)c1ccc(F)cc1` (stereo unspecified), for which the Potency result is “inactive”.

As to `NS(=O)(=O)c1ccc(NC(=S)NNC(=O)c2cccs2)cc1`, the Potency entry was “inactive”.

On to `CC(C)C1=CC2=CC[C@H]3[C@](C)(C(=O)O)CCC[C@]3(C)C2CC1` (stereo partly specified), for which the activity change, negative = growth inhibition is 26.1% [at 9.04 µM].

Regarding `CC(=O)Nc1cccc(-c2cnc3ccccc3n2)c1`, the Potency result is “inactive”.

In the case of `COc1ccc(F)cc1C(=O)COC(=O)c1n[nH]c(=O)c2ccccc12`, the Potency result was “inactive”.

In the case of `O=C(Nc1ccon1)c1nc[nH]c1C(=O)NCc1ccccc1`, the Potency entry is “inactive”.

Regarding `Cc1ccc2cccc(NC(=O)c3ccc(OC(C)C)cc3)c2n1`, the Potency is 18.4 µM (active).

In the case of `Cn1c(=O)cc(SCC(=O)N2CCCC2)c2cc(Cl)ccc21`, the Potency entry is “inactive”.

(Values after PubChem BioAssay AID686979 (National Center for Advancing Translational Sciences (NCATS), 2013).)
